In PubChem BioAssay (NCATS):
Results filed as inconclusive are left out. Where a call stands in place of a potency, no number is given. Calls of active or inactive are those of the source. Calls come from the whole dose curve; as a rule, active = well fitted cell-killing curve with a large enough effect; inconclusive = small, poorly fitted or top-dose-only effect; inactive = flat fitted curve, though single readings scatter.

Test: qHTS of pediatric cancer cell lines to identify multiple opportunities for drug repurposing: Primary screen for control Hh wild type fibroblast cells (AID 1347106); note: nearly all actives have a fitted effect of over 55% in size
Details: Hh wild-type fibroblast viability, CellTiter-Glo luminescence, 48 h; series mostly up to 46 µM
Description: Drug repurposing or repositioning has been offered as a strategy for drug development in oncology programs. This approach has special potential for childhood cancers and other rare or orphan diseases, where the expected return on new drug development has been a disincentive to pharmaceuticals.
In this project we exploit the poly-pharmacology of drugs to discover new indications via phenotypic screening of a panel of 19 well-characterized cell lines derived from solid tumors seen in children and adolescents. The goal is to identify approved drugs with previously unrecognized anticancer properties that has the potential to reveal new mechanisms and biological processes involved in carcinogenesis or drug resistance. We employed a titration-based paradigm (quantitative high-throughput screening or qHTS), where all compounds were tested at multiple concentrations for their effect on cell viability. Concentration-response curves (CRCs) were derived directly from the primary screen, and both potency and efficacy values were used to identify compounds with robust bioactivity profiles. We screened the NIH Chemical Genomics Center (NCGC) Pharmaceutical Collection (NPC) and Mechanism Interrogation Plate (MIPE) small molecule collections of approved and investigational compounds against these cell lines; and measured metabolically active cells after 48 hours of compound treatment as a proxy for cell viability.
Assay Submitter: Nathalia J. Martinez, National Center for Advancing Translational Sciences, National Institutes of Health, Rockville, MD, USA; email: natalia.martinez@nih.gov
[1] Shen, M et al. Quantitative high-throughput phenotypic screening of pediatric cancer cell lines identifies multiple opportunities for drug repurposing. Oncotarget 2017 Dec 19;9(4):4758-4772. PMID 29435139.
The cells were obtained from University of North Carolina (UNC), Pediatric Preclinical Testing Program (PPT), and Coriell Institute (CI).
qHTS cell viability assay:
Cells were assayed in growth media at a density of 500-1,000 cells/well. Five microliters of cells were dispensed into 1,536-well, white, solid-bottom, TC-treated plates (Greiner Bio One) using a multidrop dispenser and incubated at 37 degrees C, 5% CO2, under a humidified atmosphere for 5 hours. Twenty-three nanoliters of compounds and controls (neutral control DMSO or positive control bortezomib at final concentration of 2.3 µM) were subsequently transferred by Kalypsys pintool. For primary screens, the MIPE collection was tested at 11-point dilutions (final concentrations range from 0.78 nM to 46 µM) and the NPC collection at 8-point dilutions (final concentrations range from 0.59 nM to 46 µM). Compounds tested in follow-up screens were assayed at 11-point dilutions. Cells were incubated for 48 hours, followed by addition of 3 µL of CellTiter-Glo (Promega). After a 15 min incubation at room temperature, samples were analyzed for luminescence intensity using a ViewLux High-throughput CCD imager equipped with clear filters.
Potency is the fitted concentration of half-maximal effect.

| Compound | Potency |
| --- | --- |
| COc1cc2ncnc(Nc3cccc(Br)c3)c2cc1OC | inactive |
| C[C@H](NC(=O)C(C#N)=Cc1cccc(Br)n1)c1ccccc1 | inactive |
| OCc1ccccc1O[C@@H]1O[C@H](CO)[C@H](O)[C@H](O)[C@H]1O | inactive |
| Cn1cc(C[C@@H](N)C(=O)O)c2ccccc21 | inactive |
| O=C(C=Cc1ccc(CN(CCO)CCc2c[nH]c3ccccc23)cc1)NO | 2.35 µM (active) |
| Cc1cnn(C)c1C(=O)Nc1cc(Nc2ccc3c(C=Cc4ccccn4)n[nH]c3c2)ccc1F | inactive |
| CN(C)CC(=O)N1CCC(c2ccc(NC(=O)c3ncc(C#N)[nH]3)c(C3=CCCCC3)c2)CC1 | inactive |
| Cc1cnc(Nc2ccc(N3CCN(C)CC3)cc2)nc1Nc1cccc(S(=O)(=O)NC(C)(C)C)c1 | 16.6 µM (active) |
| C=CC[C@@H]1C=C(C)C[C@H](C)C[C@H](OC)[C@H]2O[C@@](O)(C(=O)C(=O)N3CCCC[C@H]3C(=O)O[C@H](C(C)=C[C@@H]3CC[C@H](O)[C@H](OC)C3)[C@@H](C)[C@@H](O)CC1=O)[C@@H](C)C[C@@H]2OC | inactive |
| COc1cc(C)c(C=CC(C)=CC=CC(C)=CC(=O)O)c(C)c1C | inactive |
| CN1[C@H]2CC(OC(=O)[C@@H](CO)c3ccccc3)C[C@H]1[C@H]1O[C@H]12 (stereo not given in full) | inactive |
| COc1cc(C[C@@H](CO)[C@H](CO)Cc2ccc(O)c(OC)c2)ccc1O | 0.418 µM (active) |
| O=C1c2c(O)cccc2[C@@H]([C@@H]2O[C@H](CO)[C@@H](O)[C@H](O)[C@H]2O)c2cc(CO)cc(O)c21 | inactive |
| CC(C)(O)Cn1c(NC(=O)c2ccc(-c3cn[nH]c3)s2)nc2cc(CN3CCOCC3)ccc21 | 6.62 µM (active) |
| CN(N=O)C(=O)N[C@H]1C(O)OC(CO)[C@@H](O)[C@H]1O (stereo not given in full) | inactive |
| CCOC(=O)C=C[C@H](C[C@@H]1CCNC1=O)NC(=O)[C@@H](CC(=O)[C@@H](NC(=O)c1cc(C)on1)C(C)C)Cc1ccc(F)cc1 | inactive |
| Nc1cccc2c1C(=O)N(C1CCC(=O)NC1=O)C2=O (stereo not given) | inactive |
| C=C1C(=CC=C2CCC[C@]3(C)[C@@H]([C@H](C)CCCC(C)(C)O)CC[C@@H]23)C[C@@H](O)C[C@@H]1O | inactive |
| C[C@@]12C[C@@]3(O)O[C@@H](O1)[C@]1(COC(=O)c4ccccc4)[C@@H]3C[C@@]12O[C@@H]1O[C@H](CO)[C@@H](O)[C@H](O)[C@@H]1O | inactive |
| C=C1C[C@@]2(O)O[C@@]3(C[C@H]2C(C)C)[C@H](C)CC[C@H]13 | inactive |

| Compound | Potency |
| --- | --- |
| Cc1cn([C@@H]2O[C@H](CO)[C@@H](O)[C@H]2F)c(=O)[nH]c1=O | inactive |
| COc1cccc2c1C(=O)c1c(O)c3c(c(O)c1C2=O)C[C@@](O)(C(=O)CO)C[C@@H]3O[C@H]1C[C@H](N)[C@H](OC2CCCCO2)[C@H](C)O1 (stereo not given in full) | inactive |
| C#C[C@]1(O)CC[C@@H]2[C@@H]3CCC4=CC(=O)CC[C@@H]4[C@H]3CC[C@@]21CC | inactive |
| CCN(CC)CCNC(=O)c1c(C)[nH]c(C=C2C(=O)Nc3ccc(F)cc32)c1C | 17.1 µM (active) |
| C=C(C)[C@@H]1CC[C@]2(C)CC[C@]3(C)[C@H](CC[C@@H]4[C@@]5(C)CC[C@H](O)C(C)(C)[C@H]5CC[C@]43C)[C@@H]12 | inactive |
| CC(=O)[C@]1(O)Cc2c(O)c3c(c(O)c2[C@@H](O[C@H]2C[C@H](N)[C@@H](O)[C@H](C)O2)C1)C(=O)c1ccccc1C3=O | 3.72 µM (active) |
| O=c1[nH]c(=O)n([C@H]2C[C@@H](O)[C@@H](CO)O2)cc1C=CBr | inactive |
| O=C(O)[C@H](CC(=O)N1C[C@@H]2CCCC[C@H]2C1)Cc1ccccc1 | inactive |
| CC(C)N(CC[C@H](c1ccccc1)c1cc(CO)ccc1O)C(C)C | inactive |
| CC(C)(C)c1nc2c3cc[nH]c(=O)c3c3cc(F)ccc3c2[nH]1 | inactive |
| C#CCC(Cc1cnc2nc(N)nc(N)c2n1)c1ccc(C(=O)N[C@@H](CCC(=O)O)C(=O)O)cc1 (stereo not given in full) | inactive |
| CON=C(C(=O)N[C@@H]1C(=O)N2C(C(=O)O)=C(Cn3ccc(=N)n3CCO)CS[C@H]12)c1csc(N)n1 | inactive |
| CC(=O)OCC(=O)[C@@]12N=C(C)O[C@H]1C[C@H]1[C@@H]3CCC4=CC(=O)C=C[C@]4(C)[C@@H]3[C@@H](O)C[C@@]12C | inactive |
| N=c1ccn2c(n1)O[C@H]1[C@@H](O)[C@@H](CO)O[C@H]12 | inactive |
| O=C(O)CCCCCC(=O)NN=C1CCCC1 | inactive |
| Cc1cc(O)c2c(c1)C(=O)c1cccc(O)c1C2=O | inactive |
| COC(=O)[C@H](CCCN=C(N)N)NS(=O)(=O)c1ccc(C)cc1 | inactive |
| O=C1CSC(=O)N1C(CCc1ccncc1)COc1ccc(-c2cccc([N+](=O)[O-])c2)cc1 (stereo not given) | inactive |
| O=C(O)C(=O)Nc1cccc(C2=NN=N[N]2)c1 | inactive |
| CCCCCCCCCCCC(CC1OC(=O)C1CCCCCC)OC(=O)C(CC(C)C)NC=O (stereo not given) | inactive |
